Data taken from PubChem BioAssay (NCATS).
Inconclusive results are not listed. Activity calls are given as the source filed them. Calls come from the whole dose curve; as a rule, active = well fitted inhibition curve with a large enough effect; inconclusive = small, poorly fitted or top-dose-only effect; inactive = flat fitted curve, though single readings scatter.

Each compound was assayed against Calcium and integrin-binding protein 1 (Homo sapiens) (UniProt Q99828) (assay: Primary qHTS for Identification of Calcium Integrin Binding Protein 1 (CIB1) Competitor (AID 1508620;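 note: GST tagged CIB1 binding a fluorescein labelled alphaIIb integrin peptide tracer; top concentration of the series differs between compounds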)). Conditions: CIB1-GST / FITC-alphaIIb peptide fluorescence polarization; series mostly up to 114 µM; activity change, negative = inhibition: at the top concentration.
Chain of Calcium and integrin-binding protein 1 (Homo sapiens) (Q99828 whole entry, looked up): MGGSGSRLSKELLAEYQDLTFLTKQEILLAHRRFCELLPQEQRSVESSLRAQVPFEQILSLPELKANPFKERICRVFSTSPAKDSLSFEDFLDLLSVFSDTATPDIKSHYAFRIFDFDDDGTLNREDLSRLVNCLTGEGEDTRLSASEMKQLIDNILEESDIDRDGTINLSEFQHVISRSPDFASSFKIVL
Summary of the method: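 Fluorescence polarization competition: CIB1-GST (1 uM final) preincubated with compound 15 min at room temperature, then FITC-labeled alphaIIb peptide (100 nM final) added for another 15 min. Polarization read at Ex 480/Em 540.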
% is set by controls: 0 for no effect and ±100 for the full control effect.

Row | Compound | activity change, negative = inhibition
1 | Cc1ccc(OCCn2c(CCNC(=O)Cc3cccc(F)c3)nc3ccccc32)cc1 | 6.44% (inactive)
2 | COc1cccc(NS(=O)(=O)c2ccc(NCc3cccc(OC)c3O)cc2)c1 | -1.84% (inactive)
3 | Cc1ccc(N2CCN(C(=S)Nc3cc(C)ccn3)CC2)cc1 | -9.46% (inactive)
4 | Cc1ccc(NS(=O)(=O)c2ccc3c(c2)NC(=O)CO3)cc1C | 5.69% (inactive)
5 | COc1cc(-c2nc(Nc3ccc(F)c(F)c3)c3ccccc3n2)c(F)cn1 | 1.3% (inactive)
6 | O=C(Nc1nc2cc(C(F)(F)F)ccc2s1)c1ccc(-c2cccc([N+](=O)[O-])c2)o1 | 1.09% (inactive)
7 | CN(C)c1cccc(-c2ncc(F)c(N3CCC(C(N)=O)CC3)n2)c1 | 3.13% (inactive)
8 | CC(C)(C)Nc1nc(C#N)nc(Nc2ccccc2)n1 | -3.05% (inactive)
9 | COc1cc(Cl)c(C)cc1NC(=O)C(OC(=O)CNC(=O)c1ccccc1)c1ccccc1 (stereo not given) | 3.42% (inactive)
10 | Cc1c(P(=S)(c2ccccc2)c2ccccc2)c2ccccc2n1C(=O)NCc1ccccc1 | 3.86% (inactive)
11 | Cc1cc(C)nc(NC(=S)N2CCN(c3cccc4ccccc34)CC2)c1 | -8.69% (inactive)
12 | O=C(O)c1ccc2c(c1)C(=O)N([C@H](Cc1ccc(O)cc1)C(=O)O)C2=O | -0.01% (inactive)
13 | O=C(NCCCc1ccccc1)C1CCN(c2nc(-c3ccc(Br)cc3)cs2)CC1 | 4.01% (inactive)
14 | O=C(NCc1nnc(-c2cc3ccccc3[nH]2)o1)c1ccccc1 | -1.45% (inactive)
15 | Cc1cccc(-n2cnc3cc(C(=O)N4CCCC4)ccc32)c1 | 0.905% (inactive)
16 | NC(=O)c1cccc(-c2noc(-c3ccccc3F)n2)c1 | -0.173% (inactive)
17 | FC(F)(F)c1ccccc1-c1nc2c(c(NCc3ccc(-c4cccnc4)cc3)n1)CCC2 | 2.02% (inactive)
18 | COc1ccc(C(F)(F)F)cc1NC(=O)C(OC(=O)CNC(=O)c1ccccc1)c1ccccc1 (stereo not given) | 2.97% (inactive)
19 | Cc1cc(-c2ccccc2)nc2c(C(=O)Nc3ccc(Cl)c(Cl)c3)cnn12 | 3.33% (inactive)
20 | O=C(CN1C(=O)N/C(=C\c2cccn2-c2cccc(C(=O)O)c2)C1=O)Nc1ccc(F)cc1 | 6.14% (inactive)

Row | Compound | activity change, negative = inhibition
21 | O=[S+]([O-])(c1ccc2c(c1)OCCO2)N1CCN([S+](=O)([O-])c2c(F)cc(Br)cc2F)CC1 | 8.33% (inactive)
22 | CC(=O)Nc1ccc(S(=O)(=O)N2CCN(S(=O)(=O)c3ccc4c(c3)OCCO4)CC2)cc1 | -14.7% (inactive)
23 | O=[S+]([O-])(c1ccc(N2CCOCC2)nc1)N1CCN([S+](=O)([O-])c2c(F)cccc2F)CC1 | -3.05% (inactive)
24 | Cc1cccc(-c2ccc3ncnc(NCc4cccc(F)c4)c3c2)c1 | 0.984% (inactive)
25 | CS(=O)(=O)c1ccccc1-c1csc(N2CCC(C(N)=O)CC2)n1 | 1.27% (inactive)
26 | O=C(NCc1cccnc1)C1CCN(S(=O)(=O)c2cccs2)CC1 | 6.96% (inactive)
27 | O=C1CCc2cc(S(=O)(=O)Nc3cccnc3)ccc2N1 | 5.83% (inactive)
28 | COc1ccc(C2Nc3ccccc3C(=O)N2Cc2ccccc2)cc1COc1c(C)cc(NC(C)=O)cc1C (stereo not given) | -0.44% (inactive)
29 | COc1ccc(C2=Nn3c(nnc3-c3ccccc3C)SC2)cc1 | -2.45% (inactive)
30 | CC(C)(C)OC(=O)N1CCN(c2ccc(NCc3ccc(-c4ccc(C#N)cc4)o3)nc2)CC1 | 4.28% (inactive)
31 | N#CN/C(=N\c1nnc(-c2ccncc2)s1)Nc1ccc(F)c(C(F)(F)F)c1 | -13.1% (inactive)
32 | N#Cc1ccccc1OC1=NS(=O)(=O)c2ccccc21 | 3.75% (inactive)
33 | Brc1ccc(-c2csc(N3CCCCC3)n2)cc1 | -1.81% (inactive)
34 | Cc1csc(CNc2ncnc3ccc(-c4ccccc4Cl)cc23)c1 | 4.98% (inactive)
35 | CC1=C(C(=O)Nc2nc3ccccc3s2)C2(CCCC2)N=C(Nc2nc3ccccc3o2)N1 | -0.823% (inactive)
36 | NC(=O)C1CCN(c2nc(-c3ccc(Cl)cc3)cs2)CC1 | 8.47% (inactive)
37 | O=C(Cc1ccccc1)Nc1ncnc2c1C(c1ccccc1)c1c(ccc3ccccc13)O2 (stereo not given) | 7.96% (inactive)
38 | O=C(N/C=C/c1ccccc1)c1cccc([S+](=O)([O-])Nc2ccccc2F)c1 | 4.59% (inactive)
39 | Cc1ccc(NS(=O)(=O)c2cc3c(cc2F)NC(=O)CC3)cc1C | -0.372% (inactive)
40 | Cc1cc(C)nc(NC(=S)N2CCN(c3ccc4cn(C)nc4c3)CC2)c1 | -2.21% (inactive)
